# Records with an inconclusive call do not appear. Calls of active or inactive are those of the source. The call rests on the fitted dose curve; in most records, active means well fitted inhibition curve with a large enough effect; inconclusive means small, poorly fitted or top-dose-only effect; inactive means flat fitted curve, though single readings scatter.
# Test system: CRL-7250
# Assay: qHTS assay to identify novel small-molecules to repurpose for Merkel cell carcinoma treatment (AID 1296009); further: nearly all actives have a fitted effect of over 60% in size
# Settings: MCC and control cell lines, CellTiter-Glo viability, 72 h; series mostly up to 92 µM; activity change, negative = cytotoxicity: at the top concentration
# Summary of the method: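 Cells were incubated with compound for 72 hr at 37 degree celsius before CellTiter-Glo addition. Luminescence was normalized with no-cell wells as full cytotoxicity and DMSO as baseline.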
row,Compound,outcome
1,CC1C2=CC(=O)OC2(O)CC2C1C(O)CC1C(C)(CO)CCCC21C (configuration not stated),inactive
2,CC(=O)OC[C@@]12[C@H](O)C[C@]3(C)C(=CCC4[C@@]5(C)CC[C@H](O[C@@H]6O[C@H](C(=O)O)[C@@H](O[C@@H]7O[C@H](CO)[C@@H](O)[C@H](O)[C@H]7O)[C@H](O)[C@H]6O[C@@H]6O[C@H](CO)[C@@H](O)[C@H](O)[C@H]6O)[C@](C)(CO)C5CC[C@]43C)[C@@H]1CC(C)(C)[C@@H](OC(C)=O)[C@@H]2O (some centres not stated),inactive [at 9.27 µM]
3,CC(C)(OC1OC(CO)C(O)C(O)C1O)C1CCC(O)(CO)C2CC(=O)C(C)(O)C2C1 (configuration not stated),inactive [at 17.4 µM]
4,COCC(=O)N1CCc2cc(-c3csc(NC(=O)c4cc(OC)cc(OC)c4)n3)ccc21,inactive
5,COCC1OC(n2cnc3c(=O)[nH]cnc32)C(O)C1O (configuration not stated),inactive
6,CCC(C)/C=C(C)/C=C/C1=CC2=C(Cl)C(=O)C(C)(OC(C)=O)C(=O)C2=CN1C1CCCCN(C(CCC(N)=O)C(=O)O)C1=O (configuration not stated),inactive [at 17.4 µM]
7,CC/C=C\CC1C(CC(=O)O)CCC1OC1OC(CO)C(O)C(O)C1O (configuration not stated),inactive
8,COc1cc(C2Oc3c(OC)cc(CCCO)cc3C2CO)ccc1O[C@H]1O[C@H](C)[C@@H](O)[C@H](O)[C@@H]1O (some centres not stated),inactive [at 17.4 µM]
9,O=C(NCC1(N2CCN(c3ccccc3)CC2)CCOCC1)c1cccnc1Sc1ccccc1,inactive
10,CC(=O)OC[C@]1(O)[C@H]2[C@H](OC(=O)CC(C)C)OC=C(CO[C@@H]3O[C@H](CO)[C@@H](O)[C@H](O)[C@H]3O)[C@H]2C[C@@H]1O,inactive [at 17.4 µM]
11,COC(=O)[C@@H](O)[C@H]1[C@@]2(C)CC3(O)[C@@H](C(=O)[C@H]2O)[C@]24O[C@]25CC(=O)O[C@@H](c2ccoc2)[C@]5(C)CCC4[C@]13C (some centres not stated),inactive [at 17.4 µM]
12,COc1ccc2cc(C(C)C(=O)Oc3ccc(C(N)=S)cc3)ccc2c1 (configuration not stated),inactive
13,O=C1COc2nccc(-c3ccccc3F)c2CN1Cc1cc(C(F)(F)F)cc(C(F)(F)F)c1,inactive
14,O=C(Nc1ccn[nH]1)c1c(F)cccc1F,inactive
15,CC1CCC2(C)CCC3(C)C(=CCC4C5(C)CCC(O)C(C)(C(=O)O)C5CCC43C)C2C1C (configuration not stated),inactive [at 17.4 µM]
16,C[C@H](NCc1ccc(OCc2ccccc2F)cc1)C(N)=O,inactive
17,C[C@@H]1O[C@@H](O[C@@H]2[C@@H](O[C@@H]3O[C@@H](C)[C@H](O[C@@H]4OC[C@H](O)[C@H](O[C@@H]5OC[C@@H](O)[C@H](O)[C@H]5O)[C@H]4O)[C@@H](O[C@@H]4OC[C@](O)(CO)[C@H]4O)[C@H]3O)[C@H](OC(=O)[C@]34CCC(C)(C)C[C@H]3C3=CCC5[C@@]6(C)C[C@H](O)[C@H](O[C@@H]7O[C@H](CO[C@@H]8OC[C@H](O)[C@H](O)[C@H]8O)[C@@H](O)[C@H](O)[C@H]7O)C(C)(C)C6CC[C@@]5(C)[C@]3(C)C[C@H]4O)OC[C@H]2O)[C@H](O)[C@H](O)[C@H]1O (some centres not stated),inactive [at 9.27 µM]
18,C[C@@H]1O[C@@H](O[C@H]2[C@H](O[C@H]3[C@H](O[C@H]4CC[C@@]5(CO)C(CC[C@]6(C)C5CC=C5C7CC(C)(C)C[C@@H](O)[C@]7(C)CC[C@]56C)C4(C)C)O[C@H](C(=O)O)[C@@H](O)[C@@H]3O)OC[C@@H](O)[C@@H]2O)[C@H](O)[C@H](O)[C@H]1O (some centres not stated),inactive [at 9.27 µM]
19,CCC/C=C1\OC(=O)C2=C1CCC(O)C2O (configuration not stated),inactive
20,O=C(/C=C/c1ccc(O)c(O)c1)OC[C@H]1O[C@@H](OC2CCCCC2O)[C@H](O)[C@@H](O)[C@@H]1O (some centres not stated),inactive [at 17.4 µM]
21,C=C1CCC2C(C)(C)CCC[C@]2(C)[C@H]1CC/C(C)=C/C(=O)O (some centres not stated),inactive
22,C=C1C[C@]23C[C@H]1CC[C@H]2[C@]1(C)CCC[C@@](C)(C(=O)O)[C@H]1[C@@H]3C(=O)O,inactive
23,C/C=C/CCC1Cc2cc(O)c(CCCC)c(O)c2C(=O)O1 (configuration not stated),inactive
24,CC(=O)OC1C(O)C(C)=C(CCC(C)CC(=O)O)C2(C)CCCC(C)(C)C12 (configuration not stated),inactive
25,COc1c2c(c(C)c3c1C(=O)OC3)OC1(C)CC(O)C34OC(OC)(CC(OC(C)=O)C3(C)C1C2)OC4(C)C (configuration not stated),inactive [at 17.4 µM]
26,N[C@@H](CCNCc1ccc(Cl)cc1)C(=O)N1CCCCC1,inactive
27,C[C@H]1O[C@@H](O[C@H]2CC[C@@]3(C)C(CC[C@]4(C)C3CC=C3C5CC(C)(C)CC[C@]5(C(=O)O)CC[C@]34C(=O)O)C2(C)C)[C@H](O)[C@@H](O)[C@@H]1O (some centres not stated),inactive [at 17.4 µM]

# From PubChem BioAssay (NCATS)
